# Bioassay records from PubChem BioAssay.
# A selection: hits, their analogues and other compounds. The true share with any hit is near 1.2%.
# TRPV1 potentiator – HTS Assay for Compounds that Act as Potentiators of the Vanilloid Receptor 1; Transient receptor potential cation channel subfamily V member 1 (Homo sapiens), Q8NER1; TRPV1-expressing cells, Fluo-8 calcium influx, capsaicin EC20 potentiation; potentiation, % at 8.33 µM; 320,000 compounds, 0.02% hits; AID 540277, 2011; in the data active = potentiation above about 80%; inconclusive = between about 30% and that limit; also: 0% is about no effect
#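 Fluo-8 calcium influx in TRPV1-expressing cells, kinetic read (ex 480/em 520 nm). Compound added and read 3 min for agonist activity, followed by capsaicin at EC20 final and 2 min further read for enhancement.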
# TRPV1 ag – HTS Assay for Compounds that Act as Agonists of the Vanilloid Receptor 1 | Transient receptor potential cation channel subfamily V member 1 (Homo sapiens), Q8NER1 | TRPV1-expressing cells, Fluo-8 calcium influx, agonist mode | activation, % at 8.33 µM | 320,000 compounds, 0.19% hits | AID 540275, 2011; in the data active = activation above about 80%; inconclusive = between about 30% and that limit; also: 0% is about no effect
#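 Cells expressing TRPV1 were dye-loaded with Fluo-8 and read kinetically: 10 s baseline, 3 min after compound (agonist portion), then 2 min after EC20 capsaicin (allosteric enhancer portion). Calcium-bound dye fluorescence at 480/520 nm.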
# KCNH2 WT inh – qHTS for Inhibitors of KCHN2 3.1: Wildtype qHTS | Voltage-gated inwardly rectifying potassium channel KCNH2 (Homo sapiens), Q12809 | AID 720551, 2013 | U2OS, BacMam KCNH2, thallium flux FluxOr; active compounds read low | 340,000 compounds, 0.37% hits | activity change, % at 1.84 µM;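 active = maximum activity change below -70%; inconclusive = maximum activity change between -70% and -50%; inactive = maximum activity change above -50%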; also: % is scaled to controls: 0 for no effect and ±100 for the full control effect
#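 U2OS cells were transduced with wild-type KCNH2 virus (2.03 x 10^8 / mL) for 4 h at room temperature, then cultured overnight at 37 C. Thallium flux was read with FluxOr dye. Rate constants were normalized to DMSO controls.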
# KCNH2 3.1 inh – qHTS for Inhibitors of KCHN2 3.1: Mutant qHTS; 340,000 compounds, 0.95% hits; U2OS KCNH2 3.1, thallium flux FluxOr; active compounds read low; activity change, % (tested at about 1.8 µM);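 active = maximum activity change below -70%; inconclusive = maximum activity change from -70% to -50%; inactive = maximum activity change above -50%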;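 also: thallium influx rate constant from kinetic fluorescence after stimulation buffer; % is scaled to controls: 0 for no effect and ±100 for the full control effect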
#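 Channel expression came from 3.1 mutant virus (1.77 x 10^8 /mL) applied to suspended U2OS cells for 4 h. Flux was tracked with FluxOr dye plus Red40 quencher, and kinetic rate constants normalized to controls.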
# * = called active by the depositor; ? = inconclusive; · = not tested or not shown.
SMILES,TRPV1 potentiator,TRPV1 ag,KCNH2 WT inh,KCNH2 3.1 inh
CCCC(C)C(=O)NC1CCSC1=O (stereo unspecified),-18,-2,-3,-83*
O=C(O)C1C2CCC(O2)C1C(=O)Nc1ccc(Cl)cc1 (stereo unspecified),5,-1,-2,3
CN1CCN(Cc2cc(=O)n3ccsc3n2)CC1,?,0,6,-81*
COC(=O)C(O)(c1ccc(NC(=O)c2cccs2)c(C)c1)C(F)(F)F (stereo unspecified),-3,11,-18,0
CC(C)(CN)CC(=O)O,4,-4,-254*,8
CN(C)P(=O)(N(C)C)N1CC1,·,·,-2,1
O=C(c1cc([N+](=O)[O-])ccc1N1CCNCC1)N1CCOCC1,-11,2,-3,0
COC(=O)C1=C(c2ccc(OC)c(OC)c2)C[C@@H]2CC[C@H]1N2C(=O)N1CCC(O)CC1,2,3,-2,1
O=c1cc(CN2CCNCC2)nc2sccn12,-5,0,-4,6
CCOC(=O)C1(CCc2ccccc2)CCN(Cc2cccc3cnccc23)CC1,-6,-4,5,?
Cc1ccc(N2C(=O)NC(=O)/C(=C\c3cc(C)n(-c4cc(C(=O)O)cc(C(=O)O)c4)c3C)C2=O)cc1,1,-1,-97*,-4
COC(=O)C1=C(c2cccc(OC)c2OC)C[C@@H]2CC[C@H]1N2C(=O)NCCNC(C)=O,·,·,0,-4
Fc1ccc2c(c1)nnn2C1CCN(Cc2nnnn2CCc2ccccc2)CC1,-4,5,1,-1
CCN1/C(=C/C=C/C2=[N+](CC)c3ccccc3C2(C)C)C(C)(C)c2ccccc21,·,·,-131*,-77*
OC(c1cccc(Cl)c1)(c1cccc(Cl)c1)C1CN2CCC1CC2 (stereo unspecified),-9,14,?,-86*
CN(C)CC(C(=O)Cc1ccccc1)c1ccccc1 (stereo unspecified),·,·,2,-6
COC(=O)C1=C(c2cccc(OC)c2OC)C[C@@H]2CC[C@H]1N2C(=O)NCc1ccc(F)cc1,·,·,-1,-126*
COc1ccc(OC)c(NP(=O)(Oc2ccc(Cl)cc2)Oc2ccc(Cl)cc2)c1,-1,?,-11,7
COc1ccc(CN2CC=C(c3ccc(F)cc3)CC2)cc1Br,-3,2,11,-139*
COC(=O)C(O)(c1ccc(N=Cc2ccccc2O)c(C)c1)C(F)(F)F (stereo unspecified),-2,2,-113*,5
CN(N=O)c1cc(O)ccc1O,-7,-1,·,·
CN1C2c3ccccc3C3C4c5ccccc5C(C31)C(C2[N+](=O)[O-])N4C (stereo unspecified),5,19,-11,-12
COc1cc(CC(=O)N2C[C@H]3C[C@@H](C2)c2cccc(=O)n2C3)cc(OC)c1OC,-1,3,-199*,1
O=C(c1cc(-c2ccc(Cl)cc2)n(-c2ccc(Cl)cc2Cl)n1)N1CCOCC1,-9,?,-49,-104*
C=CCN1C(=O)C2(C(C(=O)OCC)=C(N)Oc3ccccc32)c2c1c1ccccc1oc2=O (stereo unspecified),-18,11,-3,-109*
SMILES,TRPV1 potentiator,TRPV1 ag,KCNH2 WT inh,KCNH2 3.1 inh
Cc1nc2cc(C(F)(F)F)ccc2n1C1CCN(Cc2nnnn2Cc2cccs2)CC1,10,0,-20,-75*
COC(=O)C1=C(c2ccc(F)cc2OCc2ccccc2)C[C@@H]2CC[C@H]1N2C(=O)NCc1ccc([N+](=O)[O-])cc1,10,19,-20,-88*
CSc1ccc(CN2CCN(C(=O)COc3cccc(C)c3)CC2)cc1,-10,23,6,-39
NC(=Nc1ccccc1)NN=Cc1c[nH]c2ccccc12,·,·,36,-13
Oc1ccc2c3c1O[C@H]1c4oc5ccccc5c4C[C@@]4(O)[C@@H](C2)N(CC2CC2)CC[C@]314,-12,2,12,-23
COc1ccc(CCNCc2cccn2C)cc1OC,1,-3,12,-7
CC1CCCCC1NC1CCN(C)CC1 (stereo unspecified),28,1,3,-19
COC(=O)C1=C(c2cccc(OC)c2OC)C[C@@H]2CC[C@H]1N2C(=O)NCc1ccccc1,·,·,1,-11
COC(=O)C1=C(c2ccc(Cl)c(C(F)(F)F)c2)C[C@@H]2CC[C@H]1N2C(=O)NC1CCCCC1,-21,28,5,-8
C=CCn1c(O)c(C(CC)=Nc2cccc(C(F)(F)F)c2)c(=O)[nH]c1=O,-8,1,11,9
O=[N+]([O-])c1cccc(CN2CCN(Cc3ccc(Cl)cc3)CC2)c1,4,2,-9,-84*
Fc1ccc(Cn2nnnc2CN2CCC(n3nnc4cc(C(F)(F)F)ccc43)CC2)cc1,-11,-1,-22,-98*
CCOC(=O)C1(c2ccccc2)CCN(CCC(C#N)(c2ccccc2)c2ccccc2)CC1,·,·,-45,-88*
FC(F)(F)c1ccc2c(c1)ncn2C1CCN(Cc2nnnn2C2CCCCC2)CC1,27,-3,7,?
CC(C)N1CCN(Cc2cccc([N+](=O)[O-])c2)CC1,-5,-1,0,3
CCN(CC)c1ccc(CN2CC=C(c3ccc(F)cc3)CC2)cc1,-8,0,29,-24
CN1CCN(c2ccc(Cl)cc2N)CC1,-3,-1,-5,-13
CCOc1ccc(CN2CCCC(C(=O)c3ccccc3OC)C2)cc1 (stereo unspecified),1,19,-30,-84*
C=C(C=O)C[C@@H]1C[C@H](O)C2OC3C[C@]4(C)OC5/C=C\CC6OC7C(CC=CCC6OC5CCCC4OC3CC2O1)OC1CC2OC3CC(=O)OC3C[C@@H](C)C[C@@]2(C)OC1C[C@@H]7C (stereo partly specified),?,-5,-3,25
CN1CCN(c2ccc(N)cc2Cl)CC1,85*,-14,-2,0
COC(=O)C1=C(c2ccc(F)cc2OCc2ccccc2)C[C@@H]2CC[C@H]1N2C(=O)NCc1ccc(F)cc1,-8,12,-12,-36
Cc1nc2ccccc2n1C1CCN(Cc2nnnn2CCc2ccccc2)CC1,16,-3,-23,-82*
CCOC(=O)C1(CCc2ccccc2)CCN(Cc2cccc3c2OCO3)CC1,-15,13,-112*,-97*
COc1ccc(NP(=O)(Oc2ccc(Cl)cc2)Oc2ccc(Cl)cc2)cc1OC,5,3,-30,-113*
Cc1nc2cc(C(F)(F)F)ccc2n1C1CCN(Cc2nnnn2Cc2ccc3c(c2)OCO3)CC1,-9,6,-16,-77*
CN1CC=C(/C=C/c2ccc(-c3ccccc3)cc2)CC1,-1,2,8,-90*
Cc1ccc(N2C(=O)NC(=O)/C(=C\c3cc(C)n(-c4ccc(C(=O)O)cc4)c3C)C2=O)cc1,3,-5,-4,?
